The text below walks through data of PubChem BioAssay.

Experiment [1] is described as follows: antimalarial activity against Dd2 strain (AID 2302;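 active means growth inhibition above 50% at the single 2 µM test dose, taken to imply half-maximal potency below 2 µM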;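 further: 0% = DMSO untreated growth and 100% = chloroquine plus artemisinin killed control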). The conditions noted are these: P. falciparum Dd2 in RBCs, LDH growth readout, 72 h; at 2 µM; hits give high values.
A short description of experiment [2]: HepG2 cytotoxicity, primary screen, cytotoxicity control for P. falciparum antimalarial project, cell-based, ATP luminescence (AID 2303;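 active means inhibition above 50%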;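 further: 0% = DMSO wells and 100% = digitonin-killed cells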). The conditions noted are these: HepG2 viability, 24-48 h, at 10 µM, hits give high values.
The target of experiment [3] is L-lactate dehydrogenase (Plasmodium falciparum (isolate CDC / Honduras)) (UniProt Q27743). Kind of experiment: PfLDH activity inhibition – cell lysate, 3D7 strain, counter-screen for P. falciparum growth inhibition project (AID 2304).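 Further: 0% = vehicle and 100% = reference inhibitor.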 The conditions noted are these: P. falciparum 3D7 crude extract, LDH APAD/NBT absorbance; at 2 µM; hits give high values. (In general: A counterscreen serves to expose hits that act by an unwanted route or on another target.)

Experiment [4] is described as follows: inhibition of 3D7 malaria parasite growth – strain 3D7 (AID 2306).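 Further: 0% = DMSO wells and 100% = chloroquine plus artemisinin control wells.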 The conditions noted are these: P. falciparum 3D7 erythrocytic growth, LDH absorbance, 72 h; at 2 µM; hits give high values.
The target in experiment [5] is Calcium-dependent protein kinase 1 (Plasmodium falciparum (isolate 3D7)) (UniProt P62344). Description: PfCDPK1 kinase inhibitors, biochemical, TCAMS library (AID 1159585; cut-off not given, nearly all actives have IC50 up to about 0.98 µM;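 further: inhibitors leave more ATP so luminescence rises with inhibition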). The conditions noted are these: recombinant PfCDPK1, Kinase-Glo ATP depletion luminescence. Background: Kinase-Glo reads ATP consumption through a luciferase reaction.
Experiment [6] deals with Plasmodium falciparum protein kinase 6 (PK6, PF3D7_1337100) (UniProt Q8IDW1). Description: PfPK6 kinase inhibitors, biochemical, TCAMS library (AID 1159586). The following applies: recombinant PfPK6, Kinase-Glo ATP depletion luminescence.
Experiment [7] deals with Protein kinase 7 (PK7), Plasmodium falciparum 3D7 (PF3D7_0213400) (UniProt Q7YTF7). Kind of experiment: inhibition of Plasmodium PK7 catalytic activity – biochemical, TCAMS antimalarial set, Kinase-Glo luminescence (AID 1159587). The following applies: recombinant PfPK7, Kinase-Glo ATP depletion luminescence.
For experiment [8], the target named is Calcium-dependent protein kinase 4 (Plasmodium falciparum (isolate 3D7)) (UniProt Q8IBS5). Kind of experiment: PfCDPK4 kinase inhibitors, biochemical, TCAMS library (AID 1159588; cut-off not given, nearly all actives have IC50 up to about 0.91 µM). The conditions noted are these: recombinant PfCDPK4, Kinase-Glo ATP depletion luminescence.

Each structure is given as a SMILES string. Unmarked numbers belong to inactive results. For some of these results: Results with a measured potency or affinity are listed apart. Calls of active or inactive are those of the source. Unless noted, how the calls were made is not given here.

Chain of Calcium-dependent protein kinase 1 (Plasmodium falciparum (isolate 3D7)) (P62344 whole entry, looked up): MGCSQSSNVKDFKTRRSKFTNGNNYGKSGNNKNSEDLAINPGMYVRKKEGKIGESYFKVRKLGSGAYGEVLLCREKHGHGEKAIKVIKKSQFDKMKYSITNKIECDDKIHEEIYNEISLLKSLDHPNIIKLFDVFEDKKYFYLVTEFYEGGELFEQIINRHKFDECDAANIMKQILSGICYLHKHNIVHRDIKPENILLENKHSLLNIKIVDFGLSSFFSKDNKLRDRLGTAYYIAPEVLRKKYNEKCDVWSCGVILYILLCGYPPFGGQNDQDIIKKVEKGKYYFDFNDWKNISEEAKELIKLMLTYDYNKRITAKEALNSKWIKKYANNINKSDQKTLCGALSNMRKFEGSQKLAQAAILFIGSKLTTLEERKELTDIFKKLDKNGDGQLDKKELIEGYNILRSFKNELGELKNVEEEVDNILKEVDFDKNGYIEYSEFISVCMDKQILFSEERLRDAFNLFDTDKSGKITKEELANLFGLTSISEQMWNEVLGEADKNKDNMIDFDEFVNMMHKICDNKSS
Chain of L-lactate dehydrogenase (Plasmodium falciparum (isolate CDC / Honduras)) (Q27743 whole entry, looked up): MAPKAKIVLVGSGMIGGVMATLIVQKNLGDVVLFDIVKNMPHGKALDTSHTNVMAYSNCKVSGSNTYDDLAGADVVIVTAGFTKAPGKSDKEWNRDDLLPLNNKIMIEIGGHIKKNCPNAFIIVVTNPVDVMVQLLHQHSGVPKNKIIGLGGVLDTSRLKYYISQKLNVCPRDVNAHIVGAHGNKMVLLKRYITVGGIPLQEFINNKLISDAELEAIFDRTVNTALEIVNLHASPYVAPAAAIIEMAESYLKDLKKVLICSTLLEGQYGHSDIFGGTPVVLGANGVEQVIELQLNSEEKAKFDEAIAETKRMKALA
Chain of Protein kinase 7 (PK7), Plasmodium falciparum 3D7 (PF3D7_0213400) (Q7YTF7 1-343): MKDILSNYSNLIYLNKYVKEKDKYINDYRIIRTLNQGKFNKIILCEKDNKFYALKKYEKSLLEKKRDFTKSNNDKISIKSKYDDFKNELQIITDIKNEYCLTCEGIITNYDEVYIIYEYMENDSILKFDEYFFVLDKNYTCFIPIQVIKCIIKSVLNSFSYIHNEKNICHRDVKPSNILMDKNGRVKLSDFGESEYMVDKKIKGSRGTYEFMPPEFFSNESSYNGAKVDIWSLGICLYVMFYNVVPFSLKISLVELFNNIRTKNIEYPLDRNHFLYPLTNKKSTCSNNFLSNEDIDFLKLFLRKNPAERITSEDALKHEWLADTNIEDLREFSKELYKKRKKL
Chain of Plasmodium falciparum protein kinase 6 (PK6, PF3D7_1337100) (Q8IDW1 1-305): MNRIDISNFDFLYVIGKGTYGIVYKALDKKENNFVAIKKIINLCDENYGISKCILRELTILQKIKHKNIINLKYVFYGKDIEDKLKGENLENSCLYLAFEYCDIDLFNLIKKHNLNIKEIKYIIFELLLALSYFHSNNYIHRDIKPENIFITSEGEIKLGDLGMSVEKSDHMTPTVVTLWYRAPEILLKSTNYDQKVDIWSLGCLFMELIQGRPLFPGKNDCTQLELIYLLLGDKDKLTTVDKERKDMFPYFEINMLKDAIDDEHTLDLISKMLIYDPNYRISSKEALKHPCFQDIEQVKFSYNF
Chain of Calcium-dependent protein kinase 4 (Plasmodium falciparum (isolate 3D7)) (Q8IBS5 whole entry, looked up): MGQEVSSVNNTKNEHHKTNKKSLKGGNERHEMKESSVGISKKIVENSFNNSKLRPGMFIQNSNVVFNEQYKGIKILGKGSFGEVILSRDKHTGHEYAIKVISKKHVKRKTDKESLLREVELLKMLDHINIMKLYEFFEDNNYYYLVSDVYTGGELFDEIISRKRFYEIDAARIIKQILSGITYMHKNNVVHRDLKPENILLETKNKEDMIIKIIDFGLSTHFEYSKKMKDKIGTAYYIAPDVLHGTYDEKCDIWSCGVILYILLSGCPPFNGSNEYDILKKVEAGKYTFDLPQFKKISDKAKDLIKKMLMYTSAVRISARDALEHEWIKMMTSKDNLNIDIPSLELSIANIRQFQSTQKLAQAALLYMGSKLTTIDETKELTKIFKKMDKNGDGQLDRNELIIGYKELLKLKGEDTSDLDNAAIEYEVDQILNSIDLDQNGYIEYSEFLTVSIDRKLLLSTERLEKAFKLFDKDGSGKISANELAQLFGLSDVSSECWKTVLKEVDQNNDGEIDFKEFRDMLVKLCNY

Take `CCC1N=C(N)N=C(N)N1OCc1cccc2ccccc12` (stereo not given): the growth inhibition was 1% in experiment [1] and 93% (active) in experiment [4]. Moreover, the inhibition in experiment [2] is 66% (active); in experiment [3] it was -4%. Moreover, the outcome in experiment [5], in experiment [6], in experiment [7] and in experiment [8] was inactive.

Take `O=C(Nc1ccc(N2CCCN(Cc3cccc(F)c3)CC2)cc1)c1ccccc1`: the growth inhibition in experiment [1] and in experiment [4] was 95% (active) each time. Also, the inhibition was 25% in experiment [2] and -4% in experiment [3]. Moreover, the result in experiment [5], in experiment [6], in experiment [7] and in experiment [8] was inactive.

For the compound `CCCC(C)Nc1nc(C)cc(N[C@@H](Cc2ccccc2)C(=O)Nc2ccc(OC)cc2)n1` (stereo not given in full), the growth inhibition in experiment [1] was 72% (active); in experiment [4], 100% (active). Moreover, the inhibition was 24% in experiment [2] and -1% in experiment [3]. Besides, the result in experiment [5], in experiment [6], in experiment [7] and in experiment [8] was inactive.

For `COc1ccc2ccccc2c1CNCC1CCN(CC2CCCCC2)CC1`, the growth inhibition in experiment [1] was 27%; in experiment [4], 98% (active). The inhibition in experiment [2] is 23%; in experiment [3], -3%. Moreover, the outcome in experiment [5], in experiment [6], in experiment [7] and in experiment [8] was inactive.

Take `O=C(NCc1ccccc1)c1nn(CCCN2CCC(N3CCCC3)CC2)cc1-c1ccc(Cl)c(Cl)c1`: the growth inhibition is 89% (active) in experiment [1] and 103% (active) in experiment [4]. Moreover, the results for the inhibition in experiment [2] and in experiment [3] were 29% and 0%, respectively. Also, the outcome in experiment [5], in experiment [6], in experiment [7] and in experiment [8] was inactive.

Turning to `CC(=O)NCCNc1cc(N2CCc3ncnc(Nc4ccc(OCc5c(F)cccc5F)c(Cl)c4)c3C2)ncn1`, the growth inhibition in experiment [1] and in experiment [4] was 100% (active) in each case. Further, the inhibition in experiment [2] is 55% (active); in experiment [3], 4%. The result in experiment [5], in experiment [6], in experiment [7] and in experiment [8] was inactive.

In the case of `N#Cc1cccc(NC(=O)c2cccc(S(=O)(=O)NC3CCN(CC4CCCCC4)C3)c2)c1` (stereo not given), the growth inhibition in experiment [1] was 27%; in experiment [4], 101% (active). The figures for the inhibition in experiment [2] and in experiment [3] were 29% and 1%, respectively. The result in experiment [5], in experiment [6], in experiment [7] and in experiment [8] was inactive.

As for `CC1(C)CCCN(c2ncc(-c3cccc(CNCc4ccccc4O)c3)cn2)C1`, the results for the growth inhibition in experiment [1] and in experiment [4] were 82% (active) and 96% (active), respectively. In addition, the inhibition in experiment [2] was 35%; in experiment [3], -4%. In addition, the outcome in experiment [5], in experiment [6], in experiment [7] and in experiment [8] was inactive.

`O=C(Nc1cccc(-c2ccc(-c3nc4ccc(F)cc4[nH]3)cc2)c1)Nc1ccc(F)c(F)c1F`: the growth inhibition in experiment [1] and in experiment [4] was 98% (active) each time. Further, the inhibition in experiment [2] is 53% (active); in experiment [3], 3%. Moreover, the result in experiment [5], in experiment [6], in experiment [7] and in experiment [8] was inactive.

Take `O=c1cc(NCCCNCc2cccc(I)c2)[nH]c2ccccc12`: the values for the growth inhibition in experiment [1] and in experiment [4] were 9% and 90% (active), respectively. The figures for the inhibition in experiment [2] and in experiment [3] were 10% and -1%, respectively. In addition, the outcome in experiment [5], in experiment [6], in experiment [7] and in experiment [8] was inactive.

`Cc1ccc2nc(-c3cc(-c4cccc(C#N)c4)cnc3N)[nH]c2c1`: the figures for the growth inhibition in experiment [1] and in experiment [4] were 99% (active) and 100% (active), respectively. In addition, the inhibition in experiment [2] was 40%; in experiment [3], 1%. Also, the result in experiment [5], in experiment [6], in experiment [7] and in experiment [8] was inactive.

In the case of `CC(C)N(Cc1cnc(N)c(C#N)n1)c1ccc(Cl)c(Cl)c1`, the growth inhibition was 63% (active) in experiment [1] and 97% (active) in experiment [4]. Also, the inhibition in experiment [2] was -1%; in experiment [3] it was -5%. The outcome in experiment [5], in experiment [6], in experiment [7] and in experiment [8] was inactive.

Regarding `CC(C)CCC[C@@H]([C@@H](CC1CCCCC1)C(=O)N[C@@H](CCCCNC(=O)OCc1ccccc1)C(=O)Nc1nccs1)N(O)C=O`, the results for the growth inhibition in experiment [1] and in experiment [4] were 90% (active) and 98% (active), respectively. Moreover, the values for the inhibition in experiment [2] and in experiment [3] were -4% and 3%, respectively. Further, the outcome in experiment [5], in experiment [6], in experiment [7] and in experiment [8] was inactive.

As to `O=C(NC1CCCCC1)N(Cc1cccc(-c2ccc(CNCc3ccc4c(c3)OCO4)cc2)c1)C1CCN(Cc2ccccc2)CC1`, the growth inhibition in experiment [1] is 59% (active); in experiment [4], 92% (active). The inhibition in experiment [2] is 13%; in experiment [3], -9%. Besides, the result in experiment [5], in experiment [6], in experiment [7] and in experiment [8] was inactive.

Regarding `O=C(/C=C/c1ccc(Cl)c(Cl)c1)N1CCN(C(=O)Nc2cccc(C(F)(F)F)c2)CC1`, the growth inhibition in experiment [1] was 100% (active); in experiment [4], 99% (active). Moreover, the figures for the inhibition in experiment [2] and in experiment [3] were 53% (active) and 4%, respectively. For the same compound, the result in experiment [5], in experiment [6], in experiment [7] and in experiment [8] was inactive.

With `O=C(Nc1ccc(-c2nc3ccccc3[nH]2)cc1)c1ccc(S(=O)(=O)N2CCCCCC2)cc1`, the growth inhibition in experiment [1] is 21%; in experiment [4] it was 97% (active). Also, the inhibition is 8% in experiment [2] and -6% in experiment [3]. For the same compound, the outcome in experiment [5], in experiment [6], in experiment [7] and in experiment [8] was inactive.

For `C/C=C/C=C/C1=NCCc2cc(OCCC)ccc21`, the growth inhibition is 40% in experiment [1] and 87% (active) in experiment [4]. The figures for the inhibition in experiment [2] and in experiment [3] were -1% and -4%, respectively. Further, the outcome in experiment [5], in experiment [6], in experiment [7] and in experiment [8] was inactive.

On to `COc1ccc(CCN(C)CCCCc2ccc(NC(=O)c3cccc4c(=O)c5cc(F)ccc5sc34)cc2)cc1OC`, for which the values for the growth inhibition in experiment [1] and in experiment [4] were 49% and 96% (active), respectively. The inhibition in experiment [2] was 98% (active); in experiment [3], 0%. Moreover, the result in experiment [5], in experiment [6], in experiment [7] and in experiment [8] was inactive.

With `CC(C)CC1c2[nH]c3ccccc3c(=O)c2CN1C(=O)OC(C)(C)C` (stereo not given), the growth inhibition in experiment [1] is 96% (active); in experiment [4], 97% (active). Further, the results for the inhibition in experiment [2] and in experiment [3] were 2% and -4%, respectively. Also, the outcome in experiment [5], in experiment [6], in experiment [7] and in experiment [8] was inactive.

As to `c1ccc2c(NCCCCCCCCNc3ccnc4ccccc34)ccnc2c1`, the growth inhibition in experiment [1] is 35%; in experiment [4] it was 101% (active). In addition, the inhibition was 57% (active) in experiment [2] and -1% in experiment [3]. In addition, the outcome in experiment [5], in experiment [6], in experiment [7] and in experiment [8] was inactive.

The inhibition is the relative decrease from the control value, in per cent.
